From PubChem BioAssay
Most compounds without a hit are left out; they make up all but 3.6% or so of the library.
IL1B NFkB inh – blocks IL-1B driven NFkB nuclear translocation in HUVEC cells | HUVEC IL-1B NFkB p65 nuclear translocation imaging | inhibition, % at 2 µM | actives 0.43% (n = 94,000) | AID 796;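 active means inhibition above about 30% together with a positive call from visual inspection of the well image, limit read from the data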;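 further: nuclear over cytoplasmic p65 intensity ratio measured by imaging; 0% = IL-1B stimulated DMSO wells and 100% = unstimulated DMSO wells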
NFkB transloc pot – enhances IL-1B driven NFkB nuclear translocation; HUVEC IL-1B NFkB p65 nuclear translocation imaging; activation, % at 2 µM; actives 0.3% (n = 94,000);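 active means activation above 40%, about the mean plus 3 SD, also judged a hit on visual image review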;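 further: percent activation is computed from the nuclear over cytoplasmic p65 intensity ratio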
ERb SRC1 inh – ER-beta (human) coactivator binding inhibition | Q92731 | TR-FRET ER-beta LBD / SRC1-Cy5 peptide binding; receptor agonist-loaded with 1 µM estradiol | inhibition, % at 25.6 µM | actives 1.3% (n = 86,000) | AID 633;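 active means compounds whose percent inhibition of the receptor-coactivator binding signal exceeds about 50% in the single-dose screen, limit read from the data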;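 further: 0% = receptor plus peptide wells without compound and 100% = peptide-only wells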
ERa SRC1 inh – ER-alpha (human) coactivator binding inhibition; TR-FRET ER-alpha LBD / SRC-1 peptide, estradiol-bound; actives 1.7% (n = 86,000); AID 629; inhibition, % at 25.6 µM; P03372; in the data active means inhibition above about 50%;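 further: 0% = receptor plus peptide control and 100% = peptide only without receptor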
Target sequence (P03372 whole entry, looked up, the tested form may be a part): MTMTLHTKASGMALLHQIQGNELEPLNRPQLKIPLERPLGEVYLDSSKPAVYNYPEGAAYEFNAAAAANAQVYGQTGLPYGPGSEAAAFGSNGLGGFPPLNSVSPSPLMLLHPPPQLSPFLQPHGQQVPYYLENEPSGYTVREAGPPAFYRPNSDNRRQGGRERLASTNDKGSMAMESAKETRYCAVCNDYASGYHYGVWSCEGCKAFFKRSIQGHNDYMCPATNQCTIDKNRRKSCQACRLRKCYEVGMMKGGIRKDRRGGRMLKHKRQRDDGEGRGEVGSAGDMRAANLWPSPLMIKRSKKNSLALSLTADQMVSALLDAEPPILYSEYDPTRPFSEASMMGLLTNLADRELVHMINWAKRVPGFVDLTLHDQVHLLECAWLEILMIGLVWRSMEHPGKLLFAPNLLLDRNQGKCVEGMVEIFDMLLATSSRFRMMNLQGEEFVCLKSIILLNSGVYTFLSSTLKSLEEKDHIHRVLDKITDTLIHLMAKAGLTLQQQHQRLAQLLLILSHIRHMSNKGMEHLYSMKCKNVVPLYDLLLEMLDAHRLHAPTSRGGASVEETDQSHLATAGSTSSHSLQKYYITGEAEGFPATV
ERa coact pot – enhances coactivator binding to human estrogen receptor alpha; P03372; TR-FRET ERalpha-LBD/SRC-Cy5 coactivator binding, 2 h; 100 = basal binding, no effect; coactivator binding (% of control), % at 25.6 µM; actives 1.3% (n = 86,000); AID 639; in the data active means activity above about 200%;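 further: binding measured in presence of low estradiol as agonist stimulus; 0% = peptide alone without receptor and 100% = receptor with peptide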
HUVEC tox IL1B – HUVEC cytotoxicity counter-screen, IL-1B stimulated. HUVEC cell count loss, Hoechst imaging. cell count reduction, % at 2 µM. actives 0.41% (n = 94,000). AID 845;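 active means cell count reduction more than 3 SD above the screen-wide mean, cut at about 70% in these data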;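 further: normalized per plate to untreated control cells as the no-loss baseline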
Numbers without * were called inactive; / = no result given; [ ] = remark or other dose.

SMILES	IL1B NFkB inh	NFkB transloc pot	ERb SRC1 inh	ERa SRC1 inh	ERa coact pot	HUVEC tox IL1B
Cc1ccc(C2Nc3ccc4ccccc4c3C3=C2C(=O)CC(C)(C)C3)o1 (stereo unspecified)	-26.4	26.4	0.6	1.8	111.8	-48.5
Cc1cnc(C(=O)Nc2ccccc2-c2nnn(CC(=O)NC3CCCC3)n2)cn1	-21.8	21.8	23.1	45.2	110.2	1.3
COc1ccc(-c2nc(Cn3c(SCc4cccc(F)c4)nc4ccncc43)c(C)o2)cc1OC	/	/	36.2	8.9	237.2*	/
c1ccc(C2(Cn3ccc4ccccc43)OCCO2)cc1	-10.5	10.5	-6.0	98.6*[fluorescence artefact?]	136.9	-7.1
COc1ccccc1OC1=NS(=O)(=O)c2ccccc21	2.5	-2.5	3.3	77.8*[fluorescence artefact?]	15.8	2.9
CCCSc1nc(N)c(C#N)c(-c2ccc(C)cc2)c1C#N	-20.3	20.3	/	/	/	-12.5
COc1cc2c(=O)n(Cc3ccco3)c(=O)n(CC(=O)c3cccc(Br)c3)c2cc1OC	-0.1	0.1	16.0	24.7	282.9*[fluorescence artefact?]	-0.7
CCCOc1ccc2c3c(c(=O)oc2c1OCCC)CCCC3	-10.7	10.7	10.2	-1.8	76.0	-16.4
CCn1c(SCC(=O)O)nc2sc3c(c2c1=O)CCC3	-2.5	2.5	91.5*[fluorescence artefact?]	90.9*[fluorescence artefact?]	5.7	4.8
COc1ccc(-c2nnc(CSc3nc4ccccc4c(=O)n3C)o2)cc1OC	-3.1	3.1	-0.5	7.8	110.9	19.9
O=C(CSc1nc(-c2ccccc2)cs1)NCc1ccco1	50.4*	-50.4	-3.4	-26.5	96.7	-16.4
CC(=O)Nc1nc(C=C(Cl)Cl)cs1	/	/	61.2*[fluorescence artefact?]	64.7*	14.9	/
CCC1(C)NC(=O)N(CC(=O)Nc2sc3c(c2C(N)=O)CCC3)C1=O (stereo unspecified)	/	/	82.7*[fluorescence artefact?]	75.8*	21.8	/
COc1ccc(C(=O)OCC(=O)NCc2ccco2)cc1OC	6.5	-6.5	40.7	68.1*[fluorescence artefact?]	60.4	7.1
Cc1cc(NC(=O)c2ccc(N(C)S(=O)(=O)c3ccccc3)cc2)no1	-3.8	3.8	-24.8	-17.3	115.5	-0.5
CCc1nnc(NC(=O)c2ccncc2)s1	/	/	3.0	5.1	104.1	/
CCOC(=O)N1CCC(n2c(=S)[nH]c3cc(OCC)c(OCC)cc3c2=O)CC1	/	/	51.9*[fluorescence artefact?]	41.0	106.2	/
NC(=O)c1c(NC(=O)CN2C(=O)CCC2=O)sc2c1CCCCC2	-10.1	10.1	/	/	/	-12.7
COc1ccc([N+](=O)[O-])cc1NC(=S)Nc1ccccc1	-3.3	3.3	/	/	/	-18.0
COc1ccc2c(Cl)c(-c3nnc(SCC(=O)c4ccccc4)n3C)sc2c1	0.8	-0.8	-13.7	8.0	240.9*	14.1
COc1ccc(OC)c(NC(=O)C2CCCN2C(=O)C2CCC(C)CC2)c1 (stereo unspecified)	-15.3	15.3	10.1	90.6*[fluorescence artefact?]	96.6	-36.5
C[C@]12CC[C@@H]3c4ccc(O)cc4C(=O)C[C@H]3[C@@H]1CC[C@@H]2O	/	/	0.9	3.5	705.4*	/
CCc1nnc(NC(=O)CSc2nnc(-c3cccnc3)n2CCc2ccccc2)s1	-42.7	42.7*	9.3	10.0	85.0	-31.2
Cc1cc(C)cc(NC(=O)Cn2c(=O)oc3cc(S(=O)(=O)N4CCC(C)CC4)ccc32)c1	14.6	-14.6	53.7*[fluorescence artefact?]	88.6*[fluorescence artefact?]	25.9	19.9
O=C(OCCN1C(=O)c2ccccc2C1=O)c1cc2ccccc2o1	-45.3	45.3*	/	/	/	-14.6
SMILES	IL1B NFkB inh	NFkB transloc pot	ERb SRC1 inh	ERa SRC1 inh	ERa coact pot	HUVEC tox IL1B
Cc1cccc(N2CCN(C(=O)C3CCCN(S(=O)(=O)c4cccc5cccnc45)C3)CC2)c1C (stereo unspecified)	/	/	-1.9	-0.2	131.3	/
COc1ccc(Br)cc1/C(C)=N/NC1=NCCN1	5.2	-5.2	-4.0	32.3	97.2	-22.8
CNC(=O)C1CC(=O)N(CCCc2ccccc2)C(=Nc2ccccc2)S1 (stereo unspecified)	1.5	-1.5	-2.0	2.9	100.8	3.5
Cn1c(C(=O)N2CCN(c3ccc(Cl)cc3)CC2)cc2c(=O)n(C)c3ccccc3c21	/	/	-2.7	5.2	93.3	/
Cc1cccc(Nc2nc(N)nc(CN3CCN(c4ccc(F)cc4)CC3)n2)c1	-11.3	11.3	-4.5	-5.4	112.0	12.5
COC(=O)c1ccc(Sc2ccccc2NS(=O)(=O)c2ccc(OC)cc2)nc1	-14.9	14.9	/	/	/	-24.1
COc1ccc(OC)c(S(=O)(=O)N2CCCCCC2)c1	/	/	-7.6	-2.1	108.9	/
O=C(CSc1ncnc2sc3c(c12)CCCC3)N1CCC(c2noc3ccc(F)cc23)CC1	-4.5	4.5	65.7*[fluorescence artefact?]	28.9	354.9*[fluorescence artefact?]	-8.6
Cc1sc(-c2ccncc2)nc1OC(=O)c1cc(Cl)cc(Cl)c1	-4.1	4.1	-3.7	-6.3	224.1*	11.4
O=C(c1cn(CC(=O)N2CCCC2)c2ccccc12)C1CCCCC1	-8.4	8.4	21.8	16.6	114.1	-31.1
COc1ccc(OC)c(NC(=O)CCN2CCN(Cc3ccccc3)CC2)c1	1.5	-1.4	-11.1	1.7	101.5	-12.3
Cc1ccc(C)c(Cn2c(=O)n(-c3ccc(CC(=O)NCc4ccco4)cc3)c(=O)c3sccc32)c1	-1.2	1.2	54.5*	79.6*[fluorescence artefact?]	127.0	-36.5
COc1ccc(N(CC(=O)NCc2ccco2)S(C)(=O)=O)cc1	-2.6	2.6	99.0*[fluorescence artefact?]	-7.0	96.3	-24.0
N#CCC(CNc1ncc(C(F)(F)F)cc1Cl)OC(=O)c1cccc([N+](=O)[O-])c1 (stereo unspecified)	1.8	-1.8	/	/	/	-36.0
O=C(CCC(=O)Nc1nnc(C2CCCCC2)s1)NCc1cccs1	-17.6	17.6	-7.5	-1.0	104.0	-17.1
O=C1CCCC2=C1C(c1ccco1)Nc1ccc3ccccc3c12 (stereo unspecified)	8.2	-8.2	89.4*[fluorescence artefact?]	89.5*[fluorescence artefact?]	4.0	-9.8
CC1(C)SC2[C@H](NC(=O)C(NC(=O)N3CCNC3=O)c3ccccc3)C(=O)N2C1C(=O)O (stereo partly specified)	/	/	-0.5	1.5	124.5	/
Cc1c(NS(=O)(=O)c2cccc(C(=O)NCc3ccncc3)c2)c(=O)n(-c2ccccc2)n1C	-42.1	42.1*	6.6	7.7	128.4	8.0
CCCCOC(=O)CSc1nnc(-c2cc(OC)c(OC)c(OC)c2)o1	7.9	-7.9	2.0	-4.2	99.8	28.1
O=C(NCCNS(=O)(=O)c1cccc(C(F)(F)F)c1)c1cc(OCC(F)(F)F)ccc1OCC(F)(F)F	1.7	-1.7	/	/	/	6.6
O=C(CN1CCN(Cc2ccc(Cl)cc2)C1=O)NCCCN1CCN(c2ccc(F)cc2)CC1	-17.7	17.7	-4.2	-5.4	277.4*[fluorescence artefact?]	-21.0
